In the supplement of paper PMC6411743:
± gives the standard deviation of the averaged measurements. Targets with the largest changes are over-represented here; the source holds about 6,200 in all.

Compound: Nc1ncnc2c1ncn2[C@@H]1O[C@H](COP(=O)(O)OP(=O)(O)NP(=O)(O)O)[C@@H](O)[C@H]1O [adenylyl imidodiphosphate]
Assay: NP40-soluble protein abundance relative to vehicle (solubility fold change) (ratio); higher = more soluble protein in presence of AMP-PNP
How it was run: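 Crude Jurkat lysate, prepared by Dounce homogenisation, was exposed to eight concentrations from 0.1 to 10 mM for 10 min at room temperature and then 3 min at 37 °C. Solubilisation used 0.8% NP40 with benzonase for 60 min at 4 °C, followed by ultracentrifugation and TMT labelling of the supernatant for LC-MS/MS. After vsn normalisation of intensities, each value is the fold change against the detergent-processed vehicle within each replicate, across three independent experiments.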

Chain of UniProt Q96DA2 (Q96DA2 whole entry): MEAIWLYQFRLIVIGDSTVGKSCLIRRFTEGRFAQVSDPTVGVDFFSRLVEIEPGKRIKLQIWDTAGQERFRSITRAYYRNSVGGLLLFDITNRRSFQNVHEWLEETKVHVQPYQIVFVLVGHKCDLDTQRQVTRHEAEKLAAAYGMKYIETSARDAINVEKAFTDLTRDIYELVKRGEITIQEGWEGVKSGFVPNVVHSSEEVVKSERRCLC
Chain of UniProt Q9ULF5 (Q9ULF5 whole entry): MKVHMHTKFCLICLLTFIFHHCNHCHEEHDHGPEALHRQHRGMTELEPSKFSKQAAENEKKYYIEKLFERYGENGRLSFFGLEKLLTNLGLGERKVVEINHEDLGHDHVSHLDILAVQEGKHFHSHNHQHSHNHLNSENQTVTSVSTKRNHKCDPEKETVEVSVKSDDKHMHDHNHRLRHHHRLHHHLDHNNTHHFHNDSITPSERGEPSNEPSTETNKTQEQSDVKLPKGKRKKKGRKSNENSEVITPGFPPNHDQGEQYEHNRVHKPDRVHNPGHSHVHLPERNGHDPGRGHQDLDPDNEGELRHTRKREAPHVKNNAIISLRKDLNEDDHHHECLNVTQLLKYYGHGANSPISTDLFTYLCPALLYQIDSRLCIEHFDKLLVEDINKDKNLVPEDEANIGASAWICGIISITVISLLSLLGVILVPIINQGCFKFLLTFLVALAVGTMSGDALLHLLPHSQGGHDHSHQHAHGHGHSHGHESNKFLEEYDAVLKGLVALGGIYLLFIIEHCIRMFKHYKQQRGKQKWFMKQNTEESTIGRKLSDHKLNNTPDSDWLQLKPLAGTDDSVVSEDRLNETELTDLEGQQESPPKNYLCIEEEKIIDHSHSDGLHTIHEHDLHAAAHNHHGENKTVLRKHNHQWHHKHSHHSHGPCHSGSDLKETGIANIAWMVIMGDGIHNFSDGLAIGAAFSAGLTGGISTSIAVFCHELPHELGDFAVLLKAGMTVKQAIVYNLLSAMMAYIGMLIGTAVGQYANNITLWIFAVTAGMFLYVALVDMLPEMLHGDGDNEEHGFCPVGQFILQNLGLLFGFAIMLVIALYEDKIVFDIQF
Chain of UniProt Q9ULE6 (Q9ULE6 whole entry): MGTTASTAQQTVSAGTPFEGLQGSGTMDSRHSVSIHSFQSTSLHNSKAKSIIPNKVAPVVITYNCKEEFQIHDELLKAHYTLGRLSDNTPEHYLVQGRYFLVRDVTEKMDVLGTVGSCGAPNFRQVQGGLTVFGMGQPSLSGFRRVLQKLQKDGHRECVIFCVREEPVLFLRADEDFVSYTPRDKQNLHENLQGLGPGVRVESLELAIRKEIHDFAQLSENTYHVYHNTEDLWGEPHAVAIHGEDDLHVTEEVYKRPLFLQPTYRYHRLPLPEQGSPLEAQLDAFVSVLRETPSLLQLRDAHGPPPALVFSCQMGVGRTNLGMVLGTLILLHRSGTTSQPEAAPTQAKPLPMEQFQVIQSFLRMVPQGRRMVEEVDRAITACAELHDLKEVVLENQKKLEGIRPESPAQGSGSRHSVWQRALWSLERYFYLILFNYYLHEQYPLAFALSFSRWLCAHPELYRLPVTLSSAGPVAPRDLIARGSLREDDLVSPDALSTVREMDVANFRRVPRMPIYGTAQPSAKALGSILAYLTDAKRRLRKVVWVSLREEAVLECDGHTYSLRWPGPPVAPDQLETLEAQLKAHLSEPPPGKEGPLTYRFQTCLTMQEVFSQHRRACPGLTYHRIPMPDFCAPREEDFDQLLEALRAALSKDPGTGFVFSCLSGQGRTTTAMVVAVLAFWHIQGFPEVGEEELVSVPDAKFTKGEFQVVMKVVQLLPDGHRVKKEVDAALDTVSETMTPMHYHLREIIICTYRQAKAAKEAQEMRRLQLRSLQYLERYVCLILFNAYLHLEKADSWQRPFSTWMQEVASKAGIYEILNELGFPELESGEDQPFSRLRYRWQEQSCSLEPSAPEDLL
Chain of UniProt Q9BZE2 (Q9BZE2 whole entry): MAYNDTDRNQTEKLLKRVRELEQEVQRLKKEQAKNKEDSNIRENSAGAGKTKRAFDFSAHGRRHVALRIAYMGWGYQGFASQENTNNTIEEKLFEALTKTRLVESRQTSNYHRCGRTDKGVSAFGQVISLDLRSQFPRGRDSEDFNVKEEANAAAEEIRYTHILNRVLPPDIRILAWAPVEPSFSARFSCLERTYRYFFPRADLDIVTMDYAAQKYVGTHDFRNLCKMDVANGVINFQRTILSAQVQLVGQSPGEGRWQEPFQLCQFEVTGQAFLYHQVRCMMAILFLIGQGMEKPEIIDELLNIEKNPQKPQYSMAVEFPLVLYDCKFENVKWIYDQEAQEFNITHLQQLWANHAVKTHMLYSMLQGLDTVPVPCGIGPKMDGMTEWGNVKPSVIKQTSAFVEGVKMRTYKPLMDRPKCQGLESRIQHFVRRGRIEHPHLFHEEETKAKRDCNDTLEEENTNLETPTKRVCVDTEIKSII
Chain of UniProt Q9NRP0 (Q9NRP0 whole entry): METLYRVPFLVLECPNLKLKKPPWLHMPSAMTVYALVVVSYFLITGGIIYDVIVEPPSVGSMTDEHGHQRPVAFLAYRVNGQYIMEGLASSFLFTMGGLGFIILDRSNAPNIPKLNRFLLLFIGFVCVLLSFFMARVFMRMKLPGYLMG
Chain of UniProt Q9HC52 (Q9HC52 whole entry): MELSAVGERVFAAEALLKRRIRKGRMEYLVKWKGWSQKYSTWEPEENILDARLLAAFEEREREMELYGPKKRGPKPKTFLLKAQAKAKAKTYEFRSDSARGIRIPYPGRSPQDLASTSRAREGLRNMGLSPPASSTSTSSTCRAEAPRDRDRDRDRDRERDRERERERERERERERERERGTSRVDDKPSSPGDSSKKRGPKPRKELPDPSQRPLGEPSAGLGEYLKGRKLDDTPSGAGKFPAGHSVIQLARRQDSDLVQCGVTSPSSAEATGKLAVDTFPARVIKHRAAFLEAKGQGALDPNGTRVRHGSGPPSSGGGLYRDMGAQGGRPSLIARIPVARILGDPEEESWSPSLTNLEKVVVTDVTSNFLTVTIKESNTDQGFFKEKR
Chain of UniProt Q9Y2Y0 (Q9Y2Y0 whole entry): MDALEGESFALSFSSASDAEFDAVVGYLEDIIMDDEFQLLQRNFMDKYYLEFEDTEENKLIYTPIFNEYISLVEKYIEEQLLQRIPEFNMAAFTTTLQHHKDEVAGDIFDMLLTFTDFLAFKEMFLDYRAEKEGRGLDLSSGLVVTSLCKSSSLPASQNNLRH
Chain of UniProt Q9BYX2 (Q9BYX2 whole entry): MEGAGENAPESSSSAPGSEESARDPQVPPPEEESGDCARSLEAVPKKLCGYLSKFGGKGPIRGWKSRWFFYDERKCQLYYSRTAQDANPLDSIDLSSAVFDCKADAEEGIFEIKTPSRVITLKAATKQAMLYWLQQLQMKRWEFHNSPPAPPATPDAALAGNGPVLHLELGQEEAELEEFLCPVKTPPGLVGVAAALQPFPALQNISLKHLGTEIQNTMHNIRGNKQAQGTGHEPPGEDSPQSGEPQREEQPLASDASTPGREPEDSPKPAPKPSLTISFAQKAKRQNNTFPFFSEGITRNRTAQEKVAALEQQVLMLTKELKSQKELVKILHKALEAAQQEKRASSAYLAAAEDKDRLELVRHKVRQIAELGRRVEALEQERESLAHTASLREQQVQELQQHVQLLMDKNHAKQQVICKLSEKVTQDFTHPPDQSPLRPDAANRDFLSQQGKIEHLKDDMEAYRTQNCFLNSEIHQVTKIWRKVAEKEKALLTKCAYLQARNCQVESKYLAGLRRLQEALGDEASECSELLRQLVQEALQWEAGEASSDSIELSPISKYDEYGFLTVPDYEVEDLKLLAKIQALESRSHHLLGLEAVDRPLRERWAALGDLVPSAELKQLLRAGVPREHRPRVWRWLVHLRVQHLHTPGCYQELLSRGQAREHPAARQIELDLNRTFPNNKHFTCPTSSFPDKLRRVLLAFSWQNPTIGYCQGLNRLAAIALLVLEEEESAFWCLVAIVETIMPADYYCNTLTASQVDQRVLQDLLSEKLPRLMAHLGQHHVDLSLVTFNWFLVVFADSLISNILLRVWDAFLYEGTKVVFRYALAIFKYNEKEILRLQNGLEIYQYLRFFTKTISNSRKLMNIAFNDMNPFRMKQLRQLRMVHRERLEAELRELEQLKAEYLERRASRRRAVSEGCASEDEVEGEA
Chain of UniProt Q9C0B0 (Q9C0B0 whole entry): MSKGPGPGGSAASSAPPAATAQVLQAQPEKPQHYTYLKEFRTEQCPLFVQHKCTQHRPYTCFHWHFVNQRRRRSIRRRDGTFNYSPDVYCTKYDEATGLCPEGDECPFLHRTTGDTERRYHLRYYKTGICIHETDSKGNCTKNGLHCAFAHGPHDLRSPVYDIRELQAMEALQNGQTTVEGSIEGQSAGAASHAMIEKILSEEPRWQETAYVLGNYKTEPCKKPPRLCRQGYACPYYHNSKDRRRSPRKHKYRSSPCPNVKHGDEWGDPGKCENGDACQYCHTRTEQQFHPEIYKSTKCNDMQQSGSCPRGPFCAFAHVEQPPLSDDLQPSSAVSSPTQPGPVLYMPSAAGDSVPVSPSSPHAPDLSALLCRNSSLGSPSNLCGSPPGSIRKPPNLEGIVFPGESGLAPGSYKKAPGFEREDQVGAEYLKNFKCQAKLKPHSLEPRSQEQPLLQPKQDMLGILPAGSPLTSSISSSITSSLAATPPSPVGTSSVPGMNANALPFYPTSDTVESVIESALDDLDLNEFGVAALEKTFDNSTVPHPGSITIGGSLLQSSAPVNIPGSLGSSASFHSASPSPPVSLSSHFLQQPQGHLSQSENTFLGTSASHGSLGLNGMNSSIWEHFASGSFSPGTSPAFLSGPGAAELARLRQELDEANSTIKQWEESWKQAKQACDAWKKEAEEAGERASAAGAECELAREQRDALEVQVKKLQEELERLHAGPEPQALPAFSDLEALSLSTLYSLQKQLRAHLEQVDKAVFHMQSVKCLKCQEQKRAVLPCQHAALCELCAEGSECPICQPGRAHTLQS
Chain of UniProt Q9UHV9 (Q9UHV9 whole entry): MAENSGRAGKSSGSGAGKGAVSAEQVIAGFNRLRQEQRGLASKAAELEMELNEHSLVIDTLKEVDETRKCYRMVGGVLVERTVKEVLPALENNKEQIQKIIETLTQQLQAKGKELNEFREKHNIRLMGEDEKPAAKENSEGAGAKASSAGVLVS

Target	NP40-soluble protein abundance (concentration: 1mM)	NP40-soluble protein abundance (concentration: 2mM)	NP40-soluble protein abundance (concentration: 4mM)	NP40-soluble protein abundance (concentration: 6mM)	NP40-soluble protein abundance (concentration: 8mM)	NP40-soluble protein abundance (concentration: 10mM)
UniProt Q9H0A0|Q9H0A0-2|A0A087WV29	1.47 ± 0.19	1.5 ± 0.19	1.62 ± 0.21	1.66 ± 0.17	1.79 ± 0.25	1.8 ± 0.17
UNK (UniProt Q9C0B0)	1.071 ± 0.0069	1.12 ± 0.056	1.11 ± 0.021	1.09 ± 0.072	1.1 ± 0.045	1.11 ± 0.033
SLC39A10 (UniProt Q9ULF5)	0.998 ± 0.021	1.07 ± 0.045	1.01 ± 0.026	1 ± 0.029	0.985 ± 0.04	0.994 ± 0.036
UniProt Q9BYX2|Q9BYX2-2	0.981 ± 0.013	0.9921 ± 0.0015	1 ± 0.028	0.985 ± 0.042	0.972 ± 0.012	0.9639 ± 0.0013
UniProt Q9NVM9	1.03 ± 0.027	1.02 ± 0.04	1.05 ± 0.033	1.02 ± 0.069	1.03 ± 0.075	1.03 ± 0.063
ATAD5 (UniProt Q96QE3)	1.03 ± 0.026	1.05 ± 0.046	1.08 ± 0.028	1.08 ± 0.031	1.08 ± 0.022	1.12 ± 0.045
OSTC (UniProt Q9NRP0)	1.02 ± 0.038	1.02 ± 0.025	1.03 ± 0.049	1.03 ± 0.022	1.039 ± 0.0094	1.04 ± 0.015
UniProt Q9H8P0|H0Y9P9	0.933 ± 0.084	0.9132 ± 0.0065	0.948 ± 0.063	0.999 ± 0.14	1.02 ± 0.12	1.05 ± 0.15
UniProt Q9ULE6	0.981 ± 0.025	0.96 ± 0.013	1.01 ± 0.02	0.959 ± 0.027	0.957 ± 0.016	0.944 ± 0.025
PUS3 (UniProt Q9BZE2)	1.01 ± 0.013	0.997 ± 0.0053	1 ± 0.026	1.03 ± 0.054	0.978 ± 0.032	0.974 ± 0.019
NSMCE4A (UniProt Q9NXX6)	0.993 ± 0.068	0.945 ± 0.067	0.967 ± 0.056	0.933 ± 0.017	0.96 ± 0.026	0.941 ± 0.09
UniProt Q9Y2Y0|Q9Y2Y0-2	0.982 ± 0.014	0.972 ± 0.026	0.989 ± 0.036	0.988 ± 0.049	0.975 ± 0.032	0.953 ± 0.015
RAB39B (UniProt Q96DA2)	1 ± 0.025	0.934 ± 0.066	0.996 ± 0.019	0.9868 ± 0.0097	0.986 ± 0.015	0.954 ± 0.041
PFDN2 (UniProt Q9UHV9)	1.05 ± 0.084	1.11 ± 0.11	0.986 ± 0.062	0.928 ± 0.1	0.85 ± 0.016	0.941 ± 0.083
CBX8 (UniProt Q9HC52)	1.08 ± 0.015	1.1 ± 0.04	1.13 ± 0.018	1.23 ± 0.028	1.33 ± 0.062	1.39 ± 0.044
NOP58 (UniProt Q9Y2X3)	1.11 ± 0.021	1.17 ± 0.013	1.17 ± 0.014	1.24 ± 0.054	1.32 ± 0.033	1.46 ± 0.057
LRRC45 (UniProt Q96CN5)	0.977 ± 0.065	0.919 ± 0.029	0.969 ± 0.022	0.97 ± 0.015	1 ± 0.032	0.956 ± 0.03
TIPIN (UniProt Q9BVW5)	0.948 ± 0.06	1.04 ± 0.14	0.933 ± 0.072	0.928 ± 0.063	0.911 ± 0.057	0.929 ± 0.093
